Test results reported in PubChem BioAssay (NCATS).
Results filed as inconclusive are left out. The source made the active and inactive calls. Unless noted, calls come from the whole dose curve; as a rule, active = well fitted curve in the direction sought with a large enough effect; inconclusive = small, poorly fitted or top-dose-only effect, or another doubt; inactive = no such curve, though single readings can be large; an effect the other way counts as inactive or inconclusive.

Key:
[1] = molecular target: Thioredoxin reductase 1, cytoplasmic (Rattus norvegicus) (UniProt O89049); test: qHTS Assay for Substrates of Mammalian Selenoprotein Thioredoxin Reductase 1 (TrxR1) (AID 488772);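 note: NADPH fluorescence in the first read after selenite addition and not the 8 min delta; series mostly up to about 57 µM; 0% is about no effect; a drop in NADPH fluorescence below the no-compound background marks a TrxR1 substrate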
In short: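 Quantitative HTS in Tris-HCl buffer at pH 7.5 with EDTA and Tween-20, using rat TrxR1, 400 uM NADPH and 400 uM selenite (final). A fall in initial NADPH fluorescence relative to background marked substrate behaviour.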

[2] = molecular target: Thioredoxin reductase 1, cytoplasmic (Rattus norvegicus) (UniProt O89049); test: qHTS Assay for Inhibitors of Mammalian Selenoprotein Thioredoxin Reductase 1 (TrxR1) (AID 488773); details: Potency: inhibition;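 note: drop in NADPH fluorescence over an 8 min run after selenite addition; series mostly up to about 57 µM; % is set by controls: 0 for no effect and ±100 for the full control effect; nearly all actives have a fitted effect of over 40% in size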
In short: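 Steps: enzyme (90 nM) plus NADPH (400 uM final), 5 min at ~22 deg C; compound added, 15 min; selenite (400 uM final) added; fluorescence followed for 8 min. Concentration-response curves derived from the normalized delta values.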

[3] = molecular target: Flap endonuclease 1 (Homo sapiens) (UniProt P39748); test: qHTS Validation Assay for the Inhibitors of Human Flap endonuclease 1 (FEN1) (AID 488816); note: % is set by controls: 0 for no effect and ±100 for the full control effect
In short: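 FEN1, dispensed as a 10 nM reagent, was preincubated with pin-transferred compounds for 15 min at room temperature before substrate was added (50 nM final). Plates were read at 0 and 15 min, and a four-parameter Hill equation was fitted to the concentration-response data.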

[4] = molecular target: M-phase phosphoprotein 8 (Homo sapiens) (UniProt Q99549); test: qHTS Validation Assay for Inhibitors for MPP8 Chromodomain Interactions with Methylated Histone Tails (AID 488949);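 note: AlphaScreen signal from MPP8 chromodomain bound to biotinylated H3K9me3 peptide; top concentration of the series differs between compounds; % is set by controls: 0 for no effect and ±100 for the full control effect; nearly all actives have a fitted effect of over 55% in size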
In short: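 AlphaScreen read-out: streptavidin donor and nickel chelate acceptor beads (final 10 ug/mL), 30 min in the dark at RT. Complex of 50 nM MPP8 and 50 nM b-H3(1-18)K9me3 peptide had been exposed to compounds for 30 min beforehand.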

[5] = molecular target: Methanococcus maripaludis chaperonin (MmCpn) (UniProt Q6LX38); test: High-Throughput Screening for Modulators of Cytosolic Chaperonin Activity: MmCpn Primary Screen (AID 488978);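 note: 50 nM MmCpn enzyme hydrolysing 30 µM ATP at 37 °C; 0% is about no effect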
In short: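 ADP formation read by HTRF Transcreener, 665/590 nm emission after 320 nm excitation. Enzyme: archaeal chaperonin at 50 nM final; substrate ATP 30 uM final; 10 min, 37C, after 5 min compound preincubation at RT.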

[6] = molecular target: Transient receptor potential cation channel subfamily V member 1 (Homo sapiens) (UniProt Q8NER1); test: HTS Assay for Compounds that Act as Enhancers of the Vanilloid Receptor 1 (AID 488979); note: 0% is about no effect
In short: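 TRPV1-expressing cells loaded with Fluo-8 calcium dye; compounds added and calcium influx read kinetically for 3 min (agonist phase), then capsaicin at EC20 added and read 2 min more for enhancement. Fluorescence ex 480/em 520 nm.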

[7] = molecular target: Thyrotropin receptor (Homo sapiens) (UniProt P16473); test: qHTS Assay for Antagonists of the Thyroid Stimulating Hormone Receptor (AID 488980); note: series mostly up to about 58 µM; 0% is about no effect
In short: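 TSHR-HEK293 cells; 70 uM RO 20-1724 PDE inhibitor; compound + EC80 TSH (4 nM final); anti-cAMP cryptate antibody/cAMP-d2 in lysis buffer, 30 min RT; HTRF 665/620 nm read.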

[8] = molecular target: D(1A) dopamine receptor (Homo sapiens) (UniProt P21728); test: HTS Assay for Allosteric Agonists of the Human D1 Dopamine Receptor: Primary Screen for Agonists (AID 488981); note: potency is the fitted concentration of half-maximal effect; for activation: 0% is about no effect
In short: (§1)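 Tetracycline-induced HEK293 T-REx cells force-coupled to calcium signalling were incubated overnight at 30 C and dye-loaded at room temperature. Calcium flux over 180 s after compound addition flagged agonists; a further 180 s read after EC20 dopamine flagged potentiators.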

[9] = molecular target: D(1A) dopamine receptor (Homo sapiens) (UniProt P21728); test: HTS Assay for Allosteric Agonists of the Human D1 Dopamine Receptor: Primary Screen for Potentiators (AID 488982); note: 0% is about no effect
In short: as §1

[10] = molecular target: D(1A) dopamine receptor (Homo sapiens) (UniProt P21728); test: HTS Assay for Allosteric Agonists of the Human D1 Dopamine Receptor: Primary Screen for Antagonists (AID 488983);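 note: calcium flux response to an EC80 dopamine challenge measured with no-wash dye; nearly all actives have a fitted effect of over 65% in size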; note: potency is the fitted concentration of half-maximal effect
In short: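 Cells are induced with tetracycline and incubated overnight at 30 C, then loaded with calcium dye for 30 to 90 minutes at room temperature. Compound addition is followed by a 180 s read, then an EC80 dopamine addition and another 180 s read.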

[11] = Validation screen for small molecules that induce genotoxicity in human embryonic kidney (HEK293T) cells expressing luciferase-tagged ELG1 (AID 493106); note: potency is the fitted concentration of half-maximal effect
In short: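 Luminescence from an ELG1-luciferase fusion serves as the read-out, rising when genetic stress elevates ELG1 protein. HEK293T reporter cells (2,000 per well) received 23 nL compound, incubated 16 hr at 37 °C, then ONE-Glo for 30 min at room temperature.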

[12] = molecular target: ATPase family AAA domain-containing protein 5 (Homo sapiens) (UniProt Q96QE3); test: Validation screen for small molecules that inhibit ELG1-dependent DNA repair in human embryonic kidney (HEK293T) cells expressing luciferase-tagged ELG1 (AID 493107); note: nearly all actives have a fitted effect of over 70% in size; note: potency is the fitted concentration of half-maximal effect
In short: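 Luminescence from ONE-Glo, developed 30 min at room temperature, served as read-out of ELG1-luciferase levels. Beforehand, reporter HEK293T cells received 5-fluorouridine plus test compound for 16 hr at 37 °C.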

[13] = molecular target: Thyrotropin-releasing hormone receptor (Homo sapiens) (UniProt P34981); test: qHTS for Small Molecule Agonists and Allosteric Enhancers of Human TRH Receptor: Validation Screen for Agonists (AID 493127;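 active = calcium activation more than 3 SD above the typical response in the agonist read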;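 note: intracellular calcium rise by fluo-8 fluorescence before TRH EC20 addition; 0% is about no effect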); details: TRH receptor agonist cell assay; at 2 µM; stronger effect = higher value
In short: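 Cells 2000/well, 10% FCS, 18 h 33.5C/5% CO2 → fluo-8 Ca dye, RT 30 min–1.5 h → FDSS baseline 10 × 1 s → compound added → 230 cycles (1 s/cycle) agonist mode. TRH controls.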

[14] = Nrf2 qHTS screen for inhibitors: Validation (AID 493153; active = well fitted inhibition curve with a large enough effect in the main read-out, with a control signal flat, not every such curve was filed as active; note: potency is the fitted concentration of half-maximal effect); details: Potency: luciferase luminescence; viability change: measured here: cytotoxicity max response
In short: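 Luminescence from an ARE-firefly luciferase reporter in A549 cells gives Nrf2 inhibition; an earlier CellTiter-Fluor fluorescent read flags cytotoxicity. Cells in 5% FBS OPTI-MEM received compound dilution series for 18-24 h at 37°C.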

[15] = qHTS for Inhibitors of Cell Surface uPA Generation: Validation Assay (AID 493164); note: 0% is about no effect
In short: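 RAW 264.7 cells (4000/well) were plated overnight, then exposed for 18 h at 37 C, 5% CO2 to compounds in a 7-point 1:5 titration (2.45 nM–38.3 uM final). Intracellular ATP was read by ATP-Lite luminescence.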

[16] = molecular target: Galactokinase (Homo sapiens) (UniProt P51570); test: qHTS Validation Assay for Inhibitors of Human Galactokinase (GALK) (AID 493189); note: 0% is about no effect
In short: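 Luminescence from leftover ATP (Kinase-Glo Plus, 10 min) served as read-out after a 1 h room-temperature reaction of 5 nM GALK, 100 uM galactose and 35 uM ATP at pH8.0.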

[17] = Validation screen for small molecules that induce DNA re-replication in SW480 colon adenocarcinoma cells (AID 504364); note: potency is the fitted concentration of half-maximal effect
In short: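 250 cells/well; compound pinned in; 48 hr, 37 C, 5% CO2; Hoechst added, 40 min; nuclear fluorescence imaged, 405 ex / 500-530 em; re-replication scored as increase in high-intensity nuclei.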

[18] = molecular target: Chromobox protein homolog 1 (Homo sapiens) (UniProt P83916); test: qHTS Validation Assay for Inhibitors of HP1-beta Chromodomain Interactions with Methylated Histone Tails (AID 488953); note: nearly all actives have a fitted effect of over 50% in size; note: potency is the fitted concentration of half-maximal effect
In short: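 50 nM HP1-beta + 50 nM biotin-H3(1-18)K9me3, PBS pH 7.4, 0.01% Tween-20, 30 min RT; compound added, 30 min RT; AlphaScreen beads 10 ug/mL final, 30 min dark; luminescence read.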

Sequence of Methanococcus maripaludis chaperonin (MmCpn) (Q6LX38 1-543): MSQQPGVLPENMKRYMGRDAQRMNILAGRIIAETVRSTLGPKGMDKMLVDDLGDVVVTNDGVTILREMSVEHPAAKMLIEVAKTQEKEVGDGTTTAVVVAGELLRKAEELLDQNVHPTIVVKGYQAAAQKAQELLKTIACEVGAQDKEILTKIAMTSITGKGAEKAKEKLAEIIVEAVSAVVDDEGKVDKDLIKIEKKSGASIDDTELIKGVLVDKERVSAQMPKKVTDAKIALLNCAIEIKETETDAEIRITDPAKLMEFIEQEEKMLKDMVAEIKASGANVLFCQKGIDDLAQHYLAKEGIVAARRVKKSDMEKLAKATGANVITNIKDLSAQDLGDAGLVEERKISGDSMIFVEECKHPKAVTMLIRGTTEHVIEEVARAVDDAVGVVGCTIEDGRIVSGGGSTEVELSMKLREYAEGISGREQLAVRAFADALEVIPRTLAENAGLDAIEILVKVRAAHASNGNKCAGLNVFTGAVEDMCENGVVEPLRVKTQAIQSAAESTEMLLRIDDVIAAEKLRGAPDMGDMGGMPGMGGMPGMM
Sequence of D(1A) dopamine receptor (Homo sapiens) (P21728 whole entry, looked up): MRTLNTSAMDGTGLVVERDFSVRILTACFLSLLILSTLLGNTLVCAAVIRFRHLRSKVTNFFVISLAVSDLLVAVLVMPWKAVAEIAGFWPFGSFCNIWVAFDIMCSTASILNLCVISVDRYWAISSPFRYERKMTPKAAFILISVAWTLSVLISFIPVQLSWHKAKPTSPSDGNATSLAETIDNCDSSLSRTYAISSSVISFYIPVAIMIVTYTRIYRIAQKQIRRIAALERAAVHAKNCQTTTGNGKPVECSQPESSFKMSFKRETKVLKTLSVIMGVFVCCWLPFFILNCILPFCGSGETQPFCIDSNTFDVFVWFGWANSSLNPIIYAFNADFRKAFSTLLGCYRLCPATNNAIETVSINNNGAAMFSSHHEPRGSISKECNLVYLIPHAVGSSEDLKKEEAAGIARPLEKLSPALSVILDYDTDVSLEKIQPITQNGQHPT
Sequence of Thyrotropin-releasing hormone receptor (Homo sapiens) (P34981 whole entry, looked up): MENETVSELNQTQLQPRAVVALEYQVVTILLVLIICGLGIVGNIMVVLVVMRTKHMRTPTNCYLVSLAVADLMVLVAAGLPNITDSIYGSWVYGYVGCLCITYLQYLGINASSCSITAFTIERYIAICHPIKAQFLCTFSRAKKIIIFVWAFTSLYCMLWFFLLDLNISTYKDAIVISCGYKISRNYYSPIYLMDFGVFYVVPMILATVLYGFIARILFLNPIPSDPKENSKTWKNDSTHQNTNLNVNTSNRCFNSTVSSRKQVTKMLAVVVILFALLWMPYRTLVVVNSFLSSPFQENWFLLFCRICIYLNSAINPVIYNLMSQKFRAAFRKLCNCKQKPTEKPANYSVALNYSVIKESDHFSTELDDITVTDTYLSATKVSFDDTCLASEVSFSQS
Sequence of Thioredoxin reductase 1, cytoplasmic (Rattus norvegicus) (O89049 whole entry, looked up): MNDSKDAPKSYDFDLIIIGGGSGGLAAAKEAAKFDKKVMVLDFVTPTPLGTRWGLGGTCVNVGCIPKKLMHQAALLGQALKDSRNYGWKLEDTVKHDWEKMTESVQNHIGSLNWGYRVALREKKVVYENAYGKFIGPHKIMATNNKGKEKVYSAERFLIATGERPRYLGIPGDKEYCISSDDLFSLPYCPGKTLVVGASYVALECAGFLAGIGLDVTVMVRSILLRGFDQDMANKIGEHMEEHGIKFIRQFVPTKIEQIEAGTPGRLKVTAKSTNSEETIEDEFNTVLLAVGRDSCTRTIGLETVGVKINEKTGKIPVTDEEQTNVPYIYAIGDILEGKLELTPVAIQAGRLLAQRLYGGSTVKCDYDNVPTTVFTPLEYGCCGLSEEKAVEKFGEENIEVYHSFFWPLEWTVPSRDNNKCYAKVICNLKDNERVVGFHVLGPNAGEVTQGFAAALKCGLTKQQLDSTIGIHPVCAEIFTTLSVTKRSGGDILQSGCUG
Sequence of M-phase phosphoprotein 8 (Homo sapiens) (Q99549 whole entry, looked up): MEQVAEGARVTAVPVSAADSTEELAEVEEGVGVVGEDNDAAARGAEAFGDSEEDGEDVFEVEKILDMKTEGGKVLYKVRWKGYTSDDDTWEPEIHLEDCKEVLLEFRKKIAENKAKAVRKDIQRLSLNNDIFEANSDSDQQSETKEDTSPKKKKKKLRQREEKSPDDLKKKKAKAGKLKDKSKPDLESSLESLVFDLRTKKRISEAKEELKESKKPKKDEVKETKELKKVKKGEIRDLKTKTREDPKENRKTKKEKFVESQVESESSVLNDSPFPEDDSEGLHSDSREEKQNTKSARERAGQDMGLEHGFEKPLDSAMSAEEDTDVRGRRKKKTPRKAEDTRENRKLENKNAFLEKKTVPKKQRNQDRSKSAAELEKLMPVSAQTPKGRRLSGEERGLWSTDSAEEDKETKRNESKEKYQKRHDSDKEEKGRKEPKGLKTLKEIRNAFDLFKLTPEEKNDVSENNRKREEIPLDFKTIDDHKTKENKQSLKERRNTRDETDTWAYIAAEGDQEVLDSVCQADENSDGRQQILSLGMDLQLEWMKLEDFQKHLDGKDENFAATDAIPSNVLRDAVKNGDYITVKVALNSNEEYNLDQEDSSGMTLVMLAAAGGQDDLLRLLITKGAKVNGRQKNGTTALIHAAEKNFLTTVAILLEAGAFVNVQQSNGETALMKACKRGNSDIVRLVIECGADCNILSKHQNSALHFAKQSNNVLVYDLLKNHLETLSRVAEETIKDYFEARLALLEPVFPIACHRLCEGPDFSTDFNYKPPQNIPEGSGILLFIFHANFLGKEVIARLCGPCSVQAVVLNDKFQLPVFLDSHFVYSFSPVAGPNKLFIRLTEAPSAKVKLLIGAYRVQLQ
Sequence of Flap endonuclease 1 (Homo sapiens) (P39748 whole entry, looked up): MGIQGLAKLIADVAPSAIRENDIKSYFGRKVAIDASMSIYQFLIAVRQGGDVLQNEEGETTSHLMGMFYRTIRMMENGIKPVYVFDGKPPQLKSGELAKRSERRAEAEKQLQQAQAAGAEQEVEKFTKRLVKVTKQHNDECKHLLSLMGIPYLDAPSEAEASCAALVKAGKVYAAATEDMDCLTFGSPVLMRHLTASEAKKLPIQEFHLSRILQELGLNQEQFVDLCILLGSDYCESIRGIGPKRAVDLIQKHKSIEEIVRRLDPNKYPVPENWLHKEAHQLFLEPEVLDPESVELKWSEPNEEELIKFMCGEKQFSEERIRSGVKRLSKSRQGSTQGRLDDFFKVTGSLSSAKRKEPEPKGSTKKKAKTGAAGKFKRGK
Sequence of ATPase family AAA domain-containing protein 5 (Homo sapiens) (Q96QE3 whole entry, looked up, the tested form may be a part): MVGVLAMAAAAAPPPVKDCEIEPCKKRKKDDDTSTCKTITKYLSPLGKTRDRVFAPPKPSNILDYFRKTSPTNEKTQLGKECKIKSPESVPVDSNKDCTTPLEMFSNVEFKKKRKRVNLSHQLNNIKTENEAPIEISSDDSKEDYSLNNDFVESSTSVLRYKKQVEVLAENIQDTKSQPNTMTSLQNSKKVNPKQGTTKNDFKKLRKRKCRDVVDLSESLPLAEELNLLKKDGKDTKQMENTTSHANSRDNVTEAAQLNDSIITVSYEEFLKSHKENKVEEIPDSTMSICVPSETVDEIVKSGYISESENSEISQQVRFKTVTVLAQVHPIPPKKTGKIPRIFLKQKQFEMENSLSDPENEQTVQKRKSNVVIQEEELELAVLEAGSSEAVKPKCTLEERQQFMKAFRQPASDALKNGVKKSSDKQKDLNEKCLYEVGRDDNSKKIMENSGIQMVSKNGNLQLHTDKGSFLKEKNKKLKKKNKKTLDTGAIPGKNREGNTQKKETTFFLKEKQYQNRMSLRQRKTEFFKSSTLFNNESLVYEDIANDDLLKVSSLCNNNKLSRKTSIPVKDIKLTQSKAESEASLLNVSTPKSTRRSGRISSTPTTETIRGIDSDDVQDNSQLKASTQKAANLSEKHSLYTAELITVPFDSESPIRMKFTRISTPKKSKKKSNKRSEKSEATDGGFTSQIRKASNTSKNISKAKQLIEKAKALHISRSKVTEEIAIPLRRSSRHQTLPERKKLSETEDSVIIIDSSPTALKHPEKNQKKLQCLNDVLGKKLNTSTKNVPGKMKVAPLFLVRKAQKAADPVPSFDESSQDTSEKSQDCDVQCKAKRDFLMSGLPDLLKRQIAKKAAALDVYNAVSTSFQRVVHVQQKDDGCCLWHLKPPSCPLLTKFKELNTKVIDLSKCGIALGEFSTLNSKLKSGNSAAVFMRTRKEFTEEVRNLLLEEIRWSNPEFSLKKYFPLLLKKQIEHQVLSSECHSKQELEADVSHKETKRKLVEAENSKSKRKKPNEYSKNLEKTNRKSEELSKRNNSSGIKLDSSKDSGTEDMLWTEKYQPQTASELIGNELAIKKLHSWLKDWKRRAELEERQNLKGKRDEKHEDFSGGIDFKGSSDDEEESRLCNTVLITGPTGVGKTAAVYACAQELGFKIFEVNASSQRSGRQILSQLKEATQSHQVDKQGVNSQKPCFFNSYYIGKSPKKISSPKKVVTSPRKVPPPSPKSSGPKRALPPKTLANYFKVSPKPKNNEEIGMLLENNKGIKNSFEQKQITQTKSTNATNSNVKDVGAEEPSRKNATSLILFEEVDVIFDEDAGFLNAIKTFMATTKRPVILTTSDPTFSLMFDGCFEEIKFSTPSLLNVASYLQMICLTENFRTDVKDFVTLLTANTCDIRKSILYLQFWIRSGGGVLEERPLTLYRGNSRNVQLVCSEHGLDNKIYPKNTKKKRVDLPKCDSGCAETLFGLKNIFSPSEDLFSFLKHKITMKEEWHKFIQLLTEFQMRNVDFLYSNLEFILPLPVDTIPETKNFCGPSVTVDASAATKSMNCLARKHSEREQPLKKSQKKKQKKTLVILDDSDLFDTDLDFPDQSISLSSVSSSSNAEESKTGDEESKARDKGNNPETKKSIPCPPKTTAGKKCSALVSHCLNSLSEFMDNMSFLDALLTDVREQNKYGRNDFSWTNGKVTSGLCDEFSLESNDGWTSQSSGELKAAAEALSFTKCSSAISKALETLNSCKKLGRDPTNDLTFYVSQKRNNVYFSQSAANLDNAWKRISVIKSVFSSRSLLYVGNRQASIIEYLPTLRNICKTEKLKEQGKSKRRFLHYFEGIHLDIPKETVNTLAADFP

NCCNC(=O)c1ncsc1-c1cccc(F)c1
inactive: Potency [1] | Potency [2] | Potency [3] | Potency [4] | outcome [5] | outcome [6] | outcome [7] | Potency [8] | Potency [9] | Potency [10] | Potency [11] | Potency [12] | activation [13] -2.38% | Potency [14] | outcome [15] | Potency [16] | Potency [17]
1.7%: viability change [14]

COC1=C(OC)C(=O)c2ccccc2C1=O
inactive: Potency [1] | Potency [2] | Potency [3] | Potency [4] | Potency [18] | outcome [5] | outcome [6] | outcome [7] | Potency [8] | Potency [10] | Potency [11] | Potency [12] | activation [13] 0.688% | outcome [15] | Potency [16]

COc1cccc(C(=O)NCCN2CCN(c3ccc(Cl)cc3)CC2)c1
-10%: viability change [14]
inactive: Potency [1] | Potency [2] | Potency [3] | Potency [4] | outcome [5] | outcome [6] | outcome [7] | Potency [8] | Potency [9] | Potency [11] | activation [13] 0.562% | Potency [14] | outcome [15] | Potency [16] | Potency [17]

c1cnc2c(c1)ccc1cccnc12
inactive: Potency [1] | Potency [2] | Potency [3] | Potency [4] | outcome [5] | outcome [6] | outcome [7] | Potency [8] | Potency [9] | Potency [10] | outcome [15] | Potency [16] | Potency [17]
active: Potency [12] 6.51 µM

C[N+](C)(C)CCOP(=O)(O)OP(=O)([O-])OC[C@H]1O[C@@H](n2ccc(N)nc2=O)[C@H](O)[C@@H]1O
2.92%: viability change [14]
inactive: Potency [1] | Potency [2] | Potency [3] | Potency [4] | Potency [18] | outcome [5] | Potency [8] | Potency [10] | Potency [11] | Potency [12] | Potency [14] | outcome [15]

CCCCCCCCCCCCCCCCCC(=O)OC(CC(=O)O)C[N+](C)(C)C (configuration not stated)
active: Potency [8] 11.2 µM | Potency [17] 11.6 µM
inactive: Potency [1] | Potency [2] | Potency [3] | Potency [4] | outcome [5] | outcome [6] | outcome [7] | Potency [9] | Potency [11] | Potency [12] | activation [13] -0.5% | outcome [15] | Potency [16]

CNCC[C@H](Oc1ccc(C(F)(F)F)cc1)c1ccccc1
inactive: Potency [1] | Potency [2] | Potency [3] | Potency [4] | outcome [5] | outcome [7] | Potency [9] | Potency [11] | Potency [12] | activation [13] 14.1% | Potency [14] | outcome [15] | Potency [16] | Potency [17]
1.58%: viability change [14]

COc1ccc(NC(=O)/C=C/c2ccc(Cl)cc2)cc1
-1.36%: viability change [14]
inactive: Potency [1] | Potency [2] | Potency [3] | Potency [4] | outcome [5] | outcome [6] | outcome [7] | Potency [8] | Potency [9] | activation [13] 1.19% | Potency [14] | outcome [15] | Potency [16] | Potency [17]
active: Potency [11] 2.59 µM

O=C(O)c1cc([N+](=O)[O-])ccc1NCCCc1ccccc1
inactive: Potency [1] | Potency [2] | Potency [3] | Potency [4] | Potency [18] | outcome [5] | outcome [6] | outcome [7] | Potency [8] | Potency [9] | Potency [11] | Potency [12] | activation [13] 0% | outcome [15] | Potency [16] | Potency [17]

Clc1ccc(N2CCN(Cc3cc4ccccn4n3)CC2)cc1
inactive: Potency [1] | Potency [2] | Potency [3] | Potency [4] | outcome [5] | Potency [8] | Potency [9] | Potency [10] | Potency [11] | Potency [12] | Potency [14] | outcome [15]
2.97%: viability change [14]

O=C(O)c1cc(=O)c2ccccc2[nH]1
inactive: Potency [1] | Potency [2] | Potency [3] | Potency [4] | outcome [5] | outcome [6] | outcome [7] | Potency [8] | Potency [9] | Potency [11] | Potency [12] | activation [13] 0.125% | Potency [14] | outcome [15] | Potency [16] | Potency [17]
-7.12%: viability change [14]
active: Potency [18] 0.0474 µM

Cc1cc2c(cc1Cl)N(C(=O)Nc1ccc(Oc3cccnc3C)nc1)CC2
inactive: Potency [1] | Potency [2] | Potency [3] | Potency [4] | Potency [8] | Potency [11]
active: Potency [18] 44.7 µM | Potency [10] 14.1 µM | Potency [14] 7.31 µM
-19.7%: viability change [14]

NC(CCCP(=O)(O)O)C(=O)O (configuration not stated)
3.42%: viability change [14]
inactive: Potency [1] | Potency [2] | Potency [3] | Potency [4] | outcome [5] | outcome [6] | outcome [7] | Potency [8] | Potency [10] | Potency [11] | Potency [12] | activation [13] 0.562% | Potency [14] | outcome [15] | Potency [16] | Potency [17]

O=C1NC(=O)/C(=C/c2ccc3nccnc3c2)S1
inactive: Potency [1] | Potency [2] | Potency [3] | Potency [4] | Potency [18] | outcome [5] | Potency [8] | Potency [9] | Potency [10] | outcome [15]

O=C(O)CC[C@@H](C(=O)O)N1C(=O)c2ccccc2C1=O
inactive: Potency [1] | Potency [2] | Potency [3] | Potency [4] | outcome [5] | outcome [6] | outcome [7] | Potency [8] | Potency [11] | Potency [12] | activation [13] 0.125% | Potency [14] | outcome [15] | Potency [16] | Potency [17]
9.01%: viability change [14]
